Legend:
Type in all cases: functional
Plasmodium falciparum [1] = assay: GSK_TCMDC: Inhibition of Plasmodium falciparum 3D7 in whole red blood cells, using parasite LDH activity as an index of growth. Test compounds present at 2uM
Plasmodium falciparum [2] = assay: GSK_TCMDC: Inhibition of Plasmodium falciparum Dd2 in whole red blood cells, using parasite LDH activity as an index of growth. Test compounds present at 2uM
HepG2 = assay: GSK_TCMDC: Percent inhibition of human HepG2 cell line. Test compounds present at 10uM.

SMILES | Inhibition (Plasmodium falciparum [1]) | Inhibition (Plasmodium falciparum [2]) | Inhibition (HepG2)
COc1ccc(NC(=O)CSc2nc(-c3ccccc3Cl)ns2)cc1OC | 97% | 63% | 0%
COc1ccccc1N1CCN(C(C(=O)NCc2cccc(F)c2)c2ccc(C)cc2)CC1 (configuration not stated) | 94% | 80% | 4%
Cc1cc(NC(=O)NCCN2CCC(NS(=O)(=O)c3ccccc3Cl)C2)c2ccccc2n1 (configuration not stated) | 97% | 43% | 1%
Cc1[nH]c(/C=C2\C(=O)Nc3ccc(S(=O)(=O)Cc4c(Cl)cccc4Cl)cc32)c(C)c1C(=O)N1CCC[C@@H]1CN1CCCC1 [PHA-665752] | 85% | 92% | 33%
Br.CCOCc1cn(CC(=O)c2ccc(-c3ccccc3)cc2)c(C)nc1=N | 93% | 72% | 13%
Cn1nc(-c2cccc(CNCc3ccccc3)c2)c2cnc(NC3CCCC3)nc21 | 85% | 11% | 5%
COc1ccc2nc(C)cc(Nc3ccc(Oc4ccc5ccccc5c4Cl)c(Cl)c3)c2c1 | 100% | 98% | 32%
CCCNCc1ccc(-c2ccc(CN(CC3CCCO3)C(=O)COc3ccccc3Cl)cc2)nc1.O=C(O)C(F)(F)F (configuration not stated) | 89% | 11% | 5%
CCOc1ccc2[nH]c(C)cc(=NN=Cc3ccccc3Cl)c2c1 | 100% | 100% | 11%
N#Cc1ccc(CN2CCCN(c3ccc(NC(=O)c4ccc(F)cc4)cc3)CC2)cc1.O=C(O)C(F)(F)F | 90% | 61% | 12%
C=CCN1C(=O)CN(S(=O)(=O)c2ccc(-n3nc(C)cc3C)cc2)C1=S | 93% | 0% | 5%
Cc1cccn2c(=O)c3cc(C(=O)NC(C)c4ccccc4)c(=N)n(CCN4CCOCC4)c3nc12 (configuration not stated) | 100% | 5% | 6%
CN1CCC(c2cc3c(cc2Br)CCN3C(=O)Nc2ccc(-c3ccncc3)c(Cl)c2)CC1 | 91% | 0% | 26%
C[C@@H](COc1ccccc1)NCC(O)c1ccc([N+](=O)[O-])c(OCc2ccccc2)c1 (some centres not stated) | 93% | 64% | 5%
O=C(Nc1cccc(CN2CCCN(Cc3ccc4c(c3)OCO4)CC2)c1)c1ccc(-c2ccccc2)cc1.O=C(O)C(F)(F)F | 90% | 19% | 48%
COc1ccc(S(=O)(=O)NC2CCN(CCCOc3ccnc4cc(Cl)ccc34)C2)cc1OC (configuration not stated) | 91% | 56% | 8%
CCCN(Cc1nnc(-c2ccco2)o1)C(=O)C1CCCN(C(=O)c2ccc(Cl)cc2)C1 (configuration not stated) | 96% | 96% | 0%
Oc1ccc2ncnc(Nc3ccc(OCc4cccc(F)c4)c(Cl)c3)c2c1 | 100% | 30% | 24%
COc1cc(CN2CCC(C(=O)Nc3ccc(-c4cccc(C)c4)cc3)CC2)ccc1O | 100% | 85% | 25%
O=C(/C=C/c1ccc2ccccc2c1)NCC1(c2ccc(-c3ccccc3)cc2)CCOCC1 | 95% | 34% | 9%

SMILES | Inhibition (Plasmodium falciparum [1]) | Inhibition (Plasmodium falciparum [2]) | Inhibition (HepG2)
Cc1c(C2CCN(CCCCNC(=O)c3ccc(-c4ccc(C#N)cc4)cc3)CC2)c2ccccc2n1CCO | 96% | 99% | 28%
CCCNC(=O)c1cncc(-c2ccc(CNC(CC)c3ccccc3)cc2)c1.O=C(O)C(F)(F)F (configuration not stated) | 92% | 1% | 20%
CCCC(C)NC(=O)C(N)Cc1cccc(I)c1.O=C(O)C(F)(F)F (configuration not stated) | 95% | 65% | 11%
O=c1cc(NCCCNC2CCc3ccc(Cl)cc32)[nH]c2ccccc12 (configuration not stated) | 92% | 39% | 0%
CN1CCN(C(=O)CN2CCC3(CCC2=O)NC(=O)c2ccccc2O3)CC1 (configuration not stated) | 99% | 98% | 0%
COc1ccccc1NC(=O)NC1CCN(CCCCCNC(=O)/C=C/c2ccc(Cl)c(Cl)c2)CC1 | 100% | 15% | 4%
COc1ccc2[nH]cc(C3CCN(CCCCNC(=O)c4ccc(NC(=O)c5ccc(Cl)cc5)cc4)CC3)c2c1 | 98% | 16% | 17%
c1cncc(-c2cc(N3CCc4ccccc4C3)nc(-c3ccncc3)n2)c1 | 100% | 100% | 56%
COc1cc(Cc2cnc(N)nc2N)cc(OCC(C)(C)C(=O)O)c1OC | 89% | 0% | 0%
Cc1cc(C(=O)Nc2ccc3c(c2)CCN3C2CCN(Cc3ccc(F)cc3Cl)C2)no1 (configuration not stated) | 95% | 96% | 7%
COc1ccc(NC(=O)Nc2ccc(-c3ccncc3)c(C(F)(F)F)c2)cc1N1CCN(C)CC1 | 100% | 62% | 5%
CCC1CN2CCc3c([nH]c4ccccc34)C2CC1CC1=NCCc2c1[nH]c1ccccc21.Cl (configuration not stated) | 100% | 47% | 20%
Cc1cccc2nc(-c3cccc(-c4cccc(NC(=O)CNC(=O)c5ccc(O)cc5)c4)c3)[nH]c12 | 94% | 49% | 9%
O=C(Nc1cccc(-c2cc3ccccc3[nH]2)c1)C1CCN(Cc2ccccc2O)CC1 | 95% | 25% | 34%
O=C(Cc1cc(F)cc(F)c1)NC1CCN(c2ccnc3cc(Cl)ccc23)C1.O=C(O)C(F)(F)F (configuration not stated) | 82% | 100% | 13%
O=C(/C=C/c1ccc(Cl)cc1Cl)NCCCCCN1CCC(c2c[nH]c3ccccc23)CC1 | 99% | 9% | 95%
O=C(NC1CCN(Cc2ccc3c(c2)OCCO3)CC1)c1ccc(-c2cccc(C(F)(F)F)c2)s1.O=C(O)C(F)(F)F | 100% | 35% | 99%
CCc1ccc(NC(=O)c2ccc(CN3CCCN(Cc4cccc(C)c4)CC3)cc2)cc1.O=C(O)C(F)(F)F | 80% | 0% | 53%
COc1cccc(-c2csc(C(=O)NC3CCCCN(Cc4ccc(C(C)(C)C)cc4)C3)c2)c1.O=C(O)C(F)(F)F (configuration not stated) | 97% | 66% | 9%
CN1CCC(C(=O)Nc2ccc(-c3cccc(-c4nc5cc(F)ccc5[nH]4)c3)cc2)CC1 | 100% | 5% | 19%

SMILES | Inhibition (Plasmodium falciparum [1]) | Inhibition (Plasmodium falciparum [2]) | Inhibition (HepG2)
Fc1cc(Cl)ccc1Nc1ccnc2cc(-c3ccc(CN4CCSCC4)o3)ccc12 | 100% | 99% | 17%
Cl.Nc1ncc(Cc2cc(Cl)c(N)c3ncccc23)c(N)n1 | 89% | 95% | 5%
CN(Cc1cccc(O)c1)C1CCN(c2cc(NC(=O)c3cccc(F)c3)ccn2)CC1.O=C(O)C(F)(F)F | 98% | 37% | 0%
N#Cc1cccc(Nc2cc(C(F)(F)F)nc(Nc3ccccc3)n2)c1.O=C(O)C(F)(F)F | 92% | 17% | 7%
CC(CN1CCN(C)CC1)C(=O)Nc1cccc(-c2ccc(-c3nc4ccccc4[nH]3)s2)c1 (configuration not stated) | 97% | 59% | 2%
O=C(NC1CCN(Cc2ccsc2)CC1)c1ccc(-c2cccc(C(F)(F)F)c2)s1.O=C(O)C(F)(F)F | 88% | 3% | 48%
COc1ccccc1Oc1c(N(C)S(=O)(=O)c2ccc(C(C)C)cc2)nc(C(F)(F)F)nc1N(C)S(=O)(=O)c1ccc(C(C)C)cc1 | 94% | 98% | 4%
S=C(NCCCCCN1CCC(c2c[nH]c3ccccc23)CC1)Nc1cc(Cl)cc(Cl)c1 | 100% | 35% | 25%
N#Cc1ccc(N(CCOc2ccc3c(c2)CCC(=O)N3)Cc2ccccc2C(F)(F)F)cc1C(F)(F)F | 98% | 64% | 19%
C=CCOC(=O)N1CCC(CNCc2cccc(-c3cccc(-c4nc5cccc(C)c5[nH]4)c3)c2)C1.O=C(O)C(F)(F)F (configuration not stated) | 100% | 69% | 22%
CN(c1ccc(NC(=O)c2ccc(F)cc2)cc1)C1CCN(Cc2cccc(F)c2)C1.O=C(O)C(F)(F)F (configuration not stated) | 81% | 74% | 3%
O=C(Nc1ccc(-c2cccc(-c3nc4cc(F)ccc4[nH]3)c2)cc1)c1cnn2cccnc12 | 98% | 25% | 10%
Cc1cc(-c2ccc(S(=O)(=O)Nc3cc4c(cc3OC(C)C)CCN(C)CC4)cc2)ccc1Cl.Cl | 90% | 19% | 33%
COc1cc2ncnc(Nc3ccc4nc(Cc5ccccc5)[nH]c4c3)c2cc1OC.Cl | 87% | 28% | 0%
O=C(Nc1cccc(CN2CCCN(Cc3ccc4c(c3)OCO4)CC2)c1)c1ccc2ccccc2c1.O=C(O)C(F)(F)F | 86% | 14% | 7%
O=C(Nc1ccc(-c2ccccc2)cc1)Nc1cccc(Cn2ncc(N3CCCNCC3)c(Cl)c2=O)c1 | 100% | 52% | 14%
O=C(NCc1ccc(Cl)c(Cl)c1)[C@H]1CNCCN1C(=O)c1ccccc1.O=C(O)C(F)(F)F | 97% | 4% | 0%
CC(CN1CCN(CC(c2ccc(F)cc2)N2CCN(C)CC2)CC1)C(=O)c1ccc(O)cc1.O=C(O)/C=C\C(=O)O (configuration not stated) | 97% | 10% | 0%
O=C(Nc1cccc(C(F)(F)F)c1)Nc1ccc(Cl)c(Cl)c1 | 100% | 100% | 5%

From ChEMBL document CHEMBL1157539, “Thousands of chemical starting points for antimalarial lead identification” (Nature, 2010)
